Assay results reported in the supplement of paper PMC13094657.
Counter-ions that a name gives are not always drawn. ± gives the standard deviation of the averaged measurements.

System: MDA-MB-231
Assay: cell viability relative to vehicle unstimulated control (fraction); higher = more viable cells
Conditions: pre-treatment time: 18 h then 24 h IFNg/TNF
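Note: viability of the cells left after supernatant collection, read with Deep Blue dye added for 4 h, as absorbance at 570 nm minus 600 nm.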

Row | Structure (SMILES) | cell viability
1 | CC1=C[C@H]2[C@@]3(O)[C@H](C)[C@@H](O)[C@]4(O)[C@H]([C@@H]3C=C(CO)C[C@]2(O)C1=O)C4(C)C [Phorbol] (compound dose: 10 uM) | 1.02 ± 0.074
2 | CC(=O)OC(C)(C)/C=C/C(=O)[C@](C)(O)[C@H]1[C@H](O)C[C@@]2(C)[C@@H]3CC=C4[C@H](C[C@H](O)C(=O)C4(C)C)[C@]3(C)C(=O)C[C@]12C [Cucurbitacin B] (compound dose: 10 uM) | 0.396 ± 0.061
3 | CN[C@H]1CCc2cc(OC)c(OC)c(OC)c2-c2ccc(OC)c(=O)cc21 [Demecolcine (colcemid)] (compound dose: 10 uM) | 0.847 ± 0.13
4 | CC1=C[C@]23C(=O)[C@@H](C=C(COC(=O)c4ccccc4)[C@@H](O)[C@]2(O)[C@H]1OC(=O)c1ccccc1)[C@H]1[C@@H](C[C@H]3C)C1(C)C [Ingenol 3,20-dibenzoate] (compound dose: 10 uM) | 1.05 ± 0.061
5 | CC(C)(C)[C@]1(O)CC2OC(=O)CC23C(=O)OC2OC(=O)[C@H](O)C231 (some centres undefined) [Bilobalide] (compound dose: 10 uM) | 1.01 ± 0.015
6 | CO[C@H]1CCN2[C@@H]3C=CC4=CC(=O)O[C@]4(C3)[C@@H]2C1 [Securitinine] (compound dose: 10 uM) | 0.983 ± 0.035
7 | C[C@@H]1C(=O)O[C@H]2[C@H](O)[C@@]34O[C@@H]5OC(=O)[C@H](O)[C@@]56[C@H](C(C)(C)C)[C@H](O)C(OC3=O)[C@]64[C@@]12O (some centres undefined) [Ginkgolide C] (compound dose: 10 uM) | 0.9704 ± 0.0066
8 | COc1cc2c3c(c1OC)-c1ccccc1C[C@H]3N(C)CC2 [Nuciferine] (compound dose: 10 uM) | 1.05 ± 0.051
9 | O=C([O-])c1ccc[n+]([C@@H]2O[C@H](CO)[C@@H](O)[C@H]2O)c1 [Nicotinic acid riboside] (compound dose: 10 uM) | 0.784 ± 0.36
10 | CN1[C@@H]2CC[C@H]1C[C@@H](OC(=O)C(CO)c1ccccc1)C2 (some centres undefined) [Atropine sulfate] (compound dose: 10 uM) | 0.996 ± 0.016
11 | CC(=O)O[C@H]1C[C@H](O[C@H]2[C@@H](O)C[C@H](O[C@H]3[C@@H](O)C[C@H](O[C@H]4CC[C@@]5(C)[C@H](CC[C@@H]6[C@@H]5C[C@@H](O)[C@]5(C)[C@@H](C7=CC(=O)OC7)CC[C@]65O)C4)O[C@@H]3C)O[C@@H]2C)O[C@H](C)[C@H]1O[C@@H]1O[C@H](CO)[C@@H](O)[C@H](O)[C@H]1O [Lanatoside C] (compound dose: 10 uM) | 0.607 ± 0.021
12 | C=C1[C@H](OC(=O)c2ccccc2)C[C@H]2[C@@H](/C=C(\C)C(=O)[C@@]3(OC(C)=O)C[C@H](C)[C@H](OC(=O)c4ccccc4)[C@@H]3[C@H]1OC(C)=O)C2(C)C [Euphorbia Factor L2] (compound dose: 10 uM) | 0.847 ± 0.044
13 | COc1cc([C@@H]2c3cc4c(cc3C[C@H]3COC(=O)[C@@H]32)OCO4)cc(OC)c1OC [4-deoxypodophyllotoxin] (compound dose: 10 uM) | 0.814 ± 0.042
14 | CC(=O)O[C@@H]1[C@H]2[C@@H](OC(=O)Cc3ccccc3)[C@@H](C)C[C@]2(OC(C)=O)C(=O)/C(C)=C/[C@@H]2[C@H](CC[C@]13CO3)C2(C)C [Euphorbia factor L1] (compound dose: 10 uM) | 1.12
15 | COc1ccc2c(c1O)-c1c(O)c(OC)cc3c1[C@H](C2)N(C)CC3 [Corytuberine] (compound dose: 10 uM) | 0.829 ± 0.025
16 | CCCCCCCCCCCCCC(=O)O[C@@H]1[C@@H](C)[C@@]2(O)[C@@H](C=C(CO)C[C@]3(O)C(=O)C(C)=C[C@@H]23)[C@@H]2C(C)(C)[C@]12OC(C)=O [Phorbol 12-Myristate 13-Acetate] (compound dose: 10 uM) | 1.09 ± 0.038
17 | COc1cc2c(cc1OC)-c1c(OC)c(OC)cc3c1[C@H](C2)N(C)CC3 [(S)-Glaucine (commercial standard)] | 1.07 ± 0.065
18 | C[C@@]12C[C@@H](c3ccoc3)OC(=O)[C@@H]1CC[C@]1(C)[C@H]2[C@@H]2C=C[C@@]1(O)C(=O)O2 [Columbin] (compound dose: 10 uM) | 0.9915 ± 0.0091
19 | C=C1CC[C@H]2[C@@H](/C=C(\C)C(=O)[C@@]3(OC(C)=O)C[C@H](C)[C@H](OC(=O)Cc4ccccc4)[C@@H]3[C@H]1OC(C)=O)C2(C)C [Deoxy euphorbia factor L1] (compound dose: 10 uM) | 1.07 ± 0.074
